Laboratory results reported in PubChem BioAssay (NCATS).
“And” between values parts separate entries of the source, which are not always exact repeats. Equal entries are not always repeated. Results filed as inconclusive are left out. Where a call stands in place of a potency, no number is given. Where a structure was tested more than once in an assay, its records may differ in their call. The source made the active and inactive calls. Unless noted, calls follow the shape of the dose curve; as a rule, active = well fitted curve in either direction with a large enough effect (not every such curve was filed as active); inconclusive = small, poorly fitted or top-dose-only effect, or another doubt; inactive = flat fitted curve, though single readings scatter.

Legend:
[1] = AP1 Signaling Pathway (AID 357);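 also: ME-180 reporter cells stimulated with EGF at its EC50 level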
Summary of the method: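 Titration-series screen for positive or negative modulators of EC50 EGF-induced signaling in ME-180 cells carrying an AP-1-driven beta-lactamase reporter. After 5 hours at 37 degrees Celsius, CCF4 460nm/530nm emission ratio gave %Activity; AC50 values derived.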

[2] = molecular target: Cytochrome P450 1A2 (Homo sapiens) (UniProt P05177); test: p450-cyp1a2 (AID 410; calls by dose curve; also: potency is read from the fitted curve at half-maximal effect)
Summary of the method: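 Luminescent readout of luciferin formed from Luciferin-ME by human CYP1A2; data normalized against complete inhibition by 57 uM furafylline. Enzyme 20nM, substrate 100uM at Km, 100mM KPO4 buffer, 60 min reaction at room temperature.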

[3] = Stat Signaling Pathway (AID 446);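 also: ME-180 cervical cancer cells given 40 pM IL-6 alongside compound; SIE-controlled beta-lactamase reporter measured as 460/530 nm FRET emission ratio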
Summary of the method: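 ME-180 cells carrying a SIE-driven beta-lactamase reporter are stimulated with 40 pM IL-6 for 5 h at 37C in the presence of compound. The 460/530 nm FRET substrate ratio is read after 2.5 h at RT. Data are normalised to 300 pM IL-6 and to 125 nM JAK inhibitor controls.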

[4] = Cell Viability - BJ (AID 421; calls by dose curve;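 also: potency is read from the fitted curve at half-maximal effect; cells exposed to compound for 40 hours at 37 °C before readout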); settings: BJ fibroblast viability, qHTS
Summary of the method: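 Normal human BJ foreskin fibroblasts, 1500/well in complete medium, treated 40 hr at 37 °C. Cellular ATP by CellTiter-Glo luminescence; normalized to DMSO and 100 uM tamoxifen, AC50 from Hill fit.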

[5] = Cell Viability - Jurkat (AID 426;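 active = dose-dependent loss of cell ATP signal giving a full or clear fitted curve, ranked by lower potency value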; also: potency is read from the fitted curve at half-maximal effect); settings: qHTS
Summary of the method: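 qHTS, 1536-well; Jurkat E6-1, 5000 cells/well, complete medium; cpd 40 hr, 37 °C; CellTiter-Glo 20 min RT; luminescence. AC50 by Hill fit.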

[6] = Cell Viability - Hek293 (AID 427;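 active = compounds whose dose-response curve shows a full or clear partial loss of cell viability, called from curve shape rather than a numeric limit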;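 also: potency is read from the fitted curve at half-maximal effect; cells exposed to compound for 40 hours at 37 °C before reading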); settings: qHTS
Summary of the method: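 HEK293 cells in complete medium were exposed to compound for 40 hr at 37 °C, then cellular ATP was read by CellTiter-Glo luminescence. Data were normalized to DMSO (basal) and 100 uM tamoxifen (100% inhibition), and AC50 came from Hill fits.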

[7] = Cell Viability - HepG2 (AID 433; calls by dose curve;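 also: potency is read from the fitted curve at half-maximal effect; potency for ATP loss meaning cytotoxicity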); settings: qHTS
Summary of the method: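 Read-out is luciferase-based quantitation of cellular ATP as a measure of viable HepG2 cells after 40 h treatment at 37 °C. Signal decrease is scaled between DMSO-only and 100 uM tamoxifen controls, with AC50 fitted by the Hill equation.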

[8] = Cell Viability - MRC5 (AID 434; calls by dose curve;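 also: potency is read from the fitted curve at half-maximal effect; potency reflects cytotoxicity seen as loss of intracellular ATP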); settings: MRC5 lung fibroblast viability, qHTS
Summary of the method: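 MRC5 normal human lung fibroblasts (1500/well) were treated with compounds for 40 hr at 37 °C in complete medium, and viable cells were measured as intracellular ATP by CellTiter-Glo luminescence. AC50 came from Hill fits, normalized to DMSO and 100 uM tamoxifen.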

[9] = Cell Viability - SK-N-SH (AID 435; calls by dose curve;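 also: potency is read from the fitted curve at half-maximal effect; compound exposure lasted 40 h at 37 °C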); settings: SK-N-SH neuroblastoma cell viability qHTS
Summary of the method: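 Luminescent ATP signal served as the viability read-out after 40 hours of compound treatment of human neuroblastoma SK-N-SH cells. Concentration-response data, scaled between DMSO and 100 uM tamoxifen, gave AC50 values by standard Hill modeling.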

[10] = NFAT Signaling Pathway (AID 444); settings: Jurkat NFAT-bla M1, carbachol, beta-lactamase ratio, 5 h;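 also: carbachol stimulus at about its EC50 of 1 µM final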
Summary of the method: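 Jurkat cells carrying an NFAT-driven β-lactamase reporter and co-transfected muscarinic M1 receptor were treated with compound plus carbachol (1 uM final, an EC50 level) for 5 h at 37 °C. CCF4 loading followed for 1 h at RT; 460/530 nm ratio gave %activity.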

Chain of Cytochrome P450 1A2 (Homo sapiens) (P05177 whole entry, looked up): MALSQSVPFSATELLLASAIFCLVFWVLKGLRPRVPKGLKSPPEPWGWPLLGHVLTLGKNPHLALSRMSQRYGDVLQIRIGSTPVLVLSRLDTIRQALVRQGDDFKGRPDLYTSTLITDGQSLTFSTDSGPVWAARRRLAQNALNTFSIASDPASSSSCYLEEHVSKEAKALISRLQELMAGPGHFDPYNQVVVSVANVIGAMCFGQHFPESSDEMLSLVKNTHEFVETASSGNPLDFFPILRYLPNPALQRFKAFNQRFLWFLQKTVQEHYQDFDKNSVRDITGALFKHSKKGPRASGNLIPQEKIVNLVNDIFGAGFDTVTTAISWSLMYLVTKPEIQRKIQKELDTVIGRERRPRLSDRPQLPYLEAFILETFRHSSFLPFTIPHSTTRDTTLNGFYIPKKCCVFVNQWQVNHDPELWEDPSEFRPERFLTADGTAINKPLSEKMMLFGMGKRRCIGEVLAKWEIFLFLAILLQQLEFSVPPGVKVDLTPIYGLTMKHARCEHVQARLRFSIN

O=c1cc(N2CCOCC2)oc2c(-c3ccccc3)cccc12
outcome [1]: inactive
Potency [2]: 1.58 µM (active) and 200 nM (active)
outcome [3]: inactive

NCCCCNCCCN
outcome [1]: inactive
Potency [2]: inactive and 31.6 µM (active)

NS(=O)(=O)c1cc(C(=O)O)c(NCc2ccco2)cc1Cl
outcome [1]: inactive
Potency [4]: > 92 µM (inactive)
Potency [5]: > 92 µM (inactive)
Potency [6]: > 92 µM (inactive)
Potency [7]: > 92 µM (inactive)
Potency [8]: > 92 µM (inactive)
Potency [9]: > 92 µM (inactive)
outcome [3]: inactive

CCCCc1ccc2nc(NC(=O)OC)[nH]c2c1
outcome [1]: inactive
Potency [2]: 0.501 µM (active)
outcome [3]: inactive

O=C(CCc1ccc(O)cc1)c1c(O)cc(O)cc1O
outcome [1]: inactive
Potency [2]: 6.31 µM (active) and 2 µM (active)

COc1ccccc1N1CCN(CCN(C(=O)C2CCCCC2)c2ccccn2)CC1
outcome [1]: inactive
Potency [2]: inactive
outcome [3]: inactive

CCc1nc(N)nc(N)c1-c1ccc(Cl)cc1
outcome [1]: inactive
Potency [2]: 10 µM (active)
Potency [4]: > 92 µM (inactive)
Potency [5]: 3.02 µM (active)
Potency [6]: 1.64 µM (active)
Potency [7]: 1.05 µM (active)
Potency [8]: > 92 µM (inactive)
Potency [9]: 25.6 µM (active)
activity change, negative = inhibition ([10]; at 17.2 µM (top of the series)): -6.33% (inactive) and 6.33% (inactive)
outcome [3]: inactive

O=C(O)c1cccnc1Nc1cccc(C(F)(F)F)c1
outcome [1]: inactive
Potency [2]: 10 µM (active) and 5.01 µM (active)
outcome [3]: inactive

CN1C(C(=O)Nc2ccccn2)=C(O)c2sccc2S1(=O)=O
outcome [1]: inactive
Potency [2]: inactive
outcome [3]: inactive

CCC1=C(C)CN(C(=O)NCCc2ccc(S(=O)(=O)NC(=O)NC3CCC(C)CC3)cc2)C1=O (stereo unspecified)
outcome [1]: inactive
Potency [2]: inactive
outcome [3]: inactive

Cc1nc2n(c(=O)c1CCN1CCC(c3noc4cc(F)ccc34)CC1)CCCC2
outcome [1]: inactive
Potency [2]: inactive
outcome [3]: inactive

CC1(C)NC(=O)N(c2ccc([N+](=O)[O-])c(C(F)(F)F)c2)C1=O
outcome [1]: inactive
Potency [2]: 12.6 µM (active) and 3.16 µM (active) and 2.51 µM (active)
outcome [3]: inactive

c1ccc2[nH]c(-c3cscn3)nc2c1
outcome [1]: inactive
Potency [2]: 0.126 µM (active)
Potency [4]: > 92 µM (inactive)
Potency [6]: > 92 µM (inactive)
Potency [7]: > 92 µM (inactive)
Potency [8]: > 92 µM (inactive)
Potency [9]: > 92 µM (inactive)
outcome [3]: inactive

O=c1c(O)c(-c2cc(O)c(O)c(O)c2)oc2cc(O)cc(O)c12
outcome [1]: inactive
Potency [2]: 5.01 µM (active) and 2 µM (active) and 7.94 µM (active)
outcome [3]: inactive

O=C1c2ccccc2-c2n[nH]c3cccc1c23
outcome [1]: inactive
Potency [2]: 126 nM (active) and 15.8 nM (active)

CCCc1cc(=O)[nH]c(=S)[nH]1
outcome [1]: inactive
Potency [2]: inactive
Potency [4]: > 92 µM (inactive)
Potency [5]: > 92 µM (inactive)
Potency [6]: > 92 µM (inactive)
Potency [7]: > 92 µM (inactive)
Potency [8]: > 92 µM (inactive)
Potency [9]: > 92 µM (inactive)
activity change, negative = inhibition ([10]; at 17.2 µM (top of the series)): -2.4% (inactive) and 6.45% (inactive)
outcome [3]: inactive

CCOc1cc(CC(=O)N[C@@H](CC(C)C)c2ccccc2N2CCCCC2)ccc1C(=O)O
outcome [1]: inactive
Potency [2]: inactive
activity change, negative = inhibition ([10]; at 17.2 µM (top of the series)): -1.28% (inactive)
outcome [3]: inactive

Nc1nc(OCc2ccccc2)c2[nH]cnc2n1
outcome [1]: inactive
Potency [2]: 1 µM (active)
outcome [3]: inactive

O=c1c(O)c(-c2ccc(O)cc2O)oc2cc(O)cc(O)c12
outcome [1]: inactive
Potency [2]: 12.6 µM (active)

Cc1cc2cc3c(C)cc(=O)oc3c(C)c2o1
outcome [1]: inactive
Potency [2]: 1 µM (active)

NNc1nncc2ccccc12
outcome [1]: inactive
Potency [2]: 3.16 µM (active) and 1 µM (active)
outcome [3]: inactive

Cc1cc(C2CCCCC2)n(O)c(=O)c1
outcome [1]: inactive
Potency [2]: 15.8 µM (active)
outcome [3]: inactive

Cc1cccc(C#Cc2ccccc2)n1
outcome [1]: inactive
Potency [2]: 631 nM (active) and 158 nM (active)
outcome [3]: inactive

Cc1c(OCC(F)(F)F)ccnc1CS(=O)c1nc2ccccc2[nH]1 (stereo unspecified)
outcome [1]: inactive
Potency [2]: 31.6 µM (active) and 15.8 µM (active)
outcome [3]: inactive

CC(=O)Nc1ccc(O)cc1
outcome [1]: inactive
Potency [2]: inactive
Potency [4]: > 92 µM (inactive)
Potency [5]: > 92 µM (inactive)
Potency [6]: > 92 µM (inactive)
Potency [7]: > 92 µM (inactive)
Potency [8]: > 92 µM (inactive)
Potency [9]: > 92 µM (inactive)
outcome [3]: inactive

NC(=NCc1ccccc1)NC(=O)c1nc(Cl)c(N)nc1N
outcome [1]: inactive
Potency [2]: 12.6 µM (active) and 10 µM (active)
activity change, negative = inhibition ([10]; at 17.2 µM (top of the series)): -15.5% (inactive)
activity change, negative = inhibition ([10]; at 38 µM (top of the series)): -27.8% (inactive)
outcome [3]: inactive
